The target in experiment [1] is human Caspase 2 (CASP2), CASP2 (gene 835) (UniProt P42575). The experiment can be described thus: NVS_ENZ_hCASP2: NovaScreen (NVS) Enzymatic Assay for human Caspase 2 (CASP2) (AID 2283135). In short, it runs like this:
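Single-point duplicate testing at 25 uM preceded concentration series topping at 50 uM. Activity of the recombinant E. coli-derived protease was followed by fluorescent substrate cleavage 1 h post-dosing, relative to DMSO.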

The target of experiment [2] is Voltage-dependent N-type calcium channel subunit alpha-1B (Rattus norvegicus) (UniProt Q02294). The experiment can be described thus: NVS_IC_rCaChN: NovaScreen (NVS) Ion Channel Assay for rat Calcium Channel, Type N (CaChN) (AID 2283317).
The target in experiment [3] is human Aurora Kinase A - serine/threonine-protein Kinase 6 (AurA), AURKA (gene 6790) (UniProt O14965). The experiment can be described thus: NVS_ENZ_hAurA: NovaScreen (NVS) Enzymatic Assay for human Aurora Kinase A - serine/threonine-protein Kinase 6 (AurA) (AID 2283142). In a few lines: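 Recombinant human AurA activity read by fluorescence after mobility-shift separation of product from substrate; 1 hour incubation. Chemicals first run in duplicate at 25 uM, then concentration series to 50 uM if over threshold; fitted relative to DMSO.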

Experiment [4] has as its target human Matrix Metalloproteinase-1 (MMP1), MMP1 (gene 4312) (UniProt P03956). As to the kind of experiment: NVS_ENZ_hMMP1: NovaScreen (NVS) Enzymatic Assay for human Matrix Metalloproteinase-1 (MMP1) (AID 2283181). In short, it runs like this: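 Cell-free fluorescent substrate assay of human MMP1, read after 1 h. A single 25 uM duplicate screen was followed by concentration series to a maximum of 50 uM for actives meeting threshold; inhibition analysed against DMSO baseline.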

Experiment [5] deals with human NIMA (Never In Mitosis Gene A)-Related Kinase 2 (NEK2), NEK2 (gene 4751) (UniProt P51955). As to the kind of experiment: NVS_ENZ_hNEK2: NovaScreen (NVS) Enzymatic Assay for human NIMA (Never In Mitosis Gene A)-Related Kinase 2 (NEK2) (AID 2283188). In short, it runs like this: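 Compounds were first screened in duplicate at 25 uM, with actives followed up in concentration series. Recombinant NEK2 activity, cell-free, was read 1 h after dosing by fluorescence intensity after mobility-shift separation. Signal loss was scored against DMSO.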

Experiment [6] has as its target human Phosphatase and Tensin Homolog (PTEN), PTEN (gene 5728) (UniProt P60484). The experiment can be described thus: NVS_ENZ_hPTEN: NovaScreen (NVS) Enzymatic Assay for human Phosphatase and Tensin Homolog (PTEN) (AID 2283203). In short, it runs like this:
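Loss of fluorescent product signal after mobility-shift separation reports PTEN activity, recombinant human enzyme, 1 h after compound addition. Single 25 uM duplicate screen, then concentration-response on actives; DMSO baseline.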

Experiment [7] addresses rat Oxytocin Receptor (OXT), Oxtr (gene 25342) (UniProt P70536). As to the kind of experiment: NVS_GPCR_rOXT: NovaScreen (NVS) G Protein-Coupled Receptor Assay for rat Oxytocin Receptor (OXT) (AID 2283330). In short, it runs like this:
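Binding to rat uterine membrane receptor was followed by scintillation counting of filter-trapped radioligand after 1 h. A 25 uM duplicate single-point screen preceded concentration series with a top of 50 uM. Signal loss was analysed relative to DMSO.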

Experiment [8] relates to rat Monoamine Oxidase, MAO-A, Peripheral (MAOAP), gene 29253. As to the kind of experiment: NVS_ENZ_rMAOAP: NovaScreen (NVS) Enzymatic Assay for rat Monoamine Oxidase, MAO-A, Peripheral (MAOAP) (AID 2283237). In a few lines: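 Scintillation counting tracked MAO-A activity in a cell-free rat liver mitochondrial membrane prep, read 1.17 hours after compound addition. Single-point duplicate testing at 25 uM preceded concentration-response follow-up; activity was fitted relative to DMSO.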

In experiment [9] the target is human Epidermal Growth Factor Receptor (EGFR), EGFR (gene 1956) (UniProt P00533). As to the kind of experiment: NVS_ENZ_hEGFR: NovaScreen (NVS) Enzymatic Assay for human Epidermal Growth Factor Receptor (EGFR) (AID 2283151). In short, it runs like this:
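Cell-free kinase assay, fluorescence plus electrophoretic mobility shift separating substrate and product, read 1 hour after dosing; loss of signal vs DMSO. Duplicate screen at 25 uM, then concentration-response to 50 uM.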

The test system of experiment [10] is guinea pig Atrionatriuretic Peptide Receptor A (ANPA), gene 100135578. The experiment can be described thus: NVS_GPCR_gANPA: NovaScreen (NVS) G Protein-Coupled Receptor Assay for guinea pig Atrionatriuretic Peptide Receptor A (ANPA) (AID 2283291). In a few lines: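 Displacement of specific radioligand from guinea pig cerebellum membranes was read by scintillation after 1 h. A duplicate single-point screen at 25 uM was followed by a concentration series up to 50 uM, analysed relative to DMSO.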

Experiment [11] has as its target human p21 Activated Kinase 4 (PAK4), PAK4 (gene 10298) (UniProt O96013). As to the kind of experiment: NVS_ENZ_hPAK4: NovaScreen (NVS) Enzymatic Assay for human p21 Activated Kinase 4 (PAK4) (AID 2283189). In a few lines:
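Extracted PAK4 enzyme activity read by fluorescence with mobility-shift separation 1 h after chemical addition. Duplicate single-concentration screen at 25 uM, DMSO as negative control.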

The target in experiment [12] is human Fibroblast Growth Factor Receptor 1 (FGFR1), FGFR1 (gene 2260) (UniProt P11362). The experiment can be described thus: NVS_ENZ_hFGFR1: NovaScreen (NVS) Enzymatic Assay for human Fibroblast Growth Factor Receptor 1 (FGFR1) (AID 2283159). In a few lines: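 Cell-free recombinant kinase with fluorescent substrate, product separated by electrophoretic mobility shift; read 1 hour after dosing, loss of signal relative to DMSO. Initial screen in duplicate at 25 uM, actives followed in concentration series.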

In experiment [13] the target is human Protein Tyrosine Phosphatase Non-receptor Type 2 (PTPN2), PTPN2 (gene 5771) (UniProt P17706). As to the kind of experiment: NVS_ENZ_hPTPN2: NovaScreen (NVS) Enzymatic Assay for human Protein Tyrosine Phosphatase Non-receptor Type 2 (PTPN2) (AID 2283207). In a few lines:
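Activity measured as fluorescence after mobility-shift separation of substrate and product, 1 h after compound. Duplicate single-point 25 uM primary testing, concentration series for actives; inhibition scored as signal loss relative to DMSO baseline.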

Experiment [14] deals with human Raf-1 Proto-Oncogene, serine/threonine Kinase (RAF1), RAF1 (gene 5894) (UniProt P04049). The experiment can be described thus: NVS_ENZ_hRAF1: NovaScreen (NVS) Enzymatic Assay for human Raf-1 Proto-Oncogene, serine/threonine Kinase (RAF1) (AID 2283216). In a few lines: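 Single-point screening at 25 uM (duplicate), followed by singleton concentration-response to 50 uM maximum for chemicals exceeding threshold. Enzyme activity from fluorescent substrate-product mobility-shift separation after 1 h, relative to DMSO.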

For experiment [15], the system named is rat Monoamine Oxidase, MAO-A, Central (MAOAC), gene 29253. The experiment can be described thus: NVS_ENZ_rMAOAC: NovaScreen (NVS) Enzymatic Assay for rat Monoamine Oxidase, MAO-A, Central (MAOAC) (AID 2283243).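 Note: potency refers to inhibition seen as signal drop below DMSO baseline.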 In short, it runs like this:
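Enzyme from rat brain, cell-free radiodetection format. Counts taken at 1.5 h; activity fitted against DMSO baseline, loss of signal marking inhibition. Confirmatory concentration series followed the 25 uM duplicate screen.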

Experiment [16] concerns the target rat Monoamine Oxidase, MAO-B, Peripheral (MAOBP), Maob (gene 25750) (UniProt P19643). As to the kind of experiment: NVS_ENZ_rMAOBP: NovaScreen (NVS) Enzymatic Assay for rat Monoamine Oxidase, MAO-B, Peripheral (MAOBP) (AID 2283242).

Results filed as inconclusive are left out. Calls of active or inactive are those of the source. Rule for the calls: active = hit-call score of the fitted dose curve at least 0.9, where 1 is the maximum; inconclusive = response in the unintended direction; inactive = score below 0.9.

human Protein Tyrosine Phosphatase Non-receptor Type 2 (PTPN2), PTPN2 (gene 5771), sequence (P17706 whole entry, looked up): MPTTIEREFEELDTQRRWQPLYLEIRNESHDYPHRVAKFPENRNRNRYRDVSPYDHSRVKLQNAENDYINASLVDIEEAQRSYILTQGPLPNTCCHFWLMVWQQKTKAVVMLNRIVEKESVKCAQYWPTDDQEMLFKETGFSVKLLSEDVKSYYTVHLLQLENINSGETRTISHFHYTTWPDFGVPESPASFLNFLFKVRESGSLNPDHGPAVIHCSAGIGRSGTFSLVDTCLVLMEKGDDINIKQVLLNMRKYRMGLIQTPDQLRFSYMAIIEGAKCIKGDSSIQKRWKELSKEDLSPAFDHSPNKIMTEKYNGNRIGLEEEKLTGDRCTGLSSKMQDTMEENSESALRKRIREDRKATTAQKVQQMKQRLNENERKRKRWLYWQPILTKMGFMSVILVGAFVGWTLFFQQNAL
human Caspase 2 (CASP2), CASP2 (gene 835), sequence (P42575 whole entry, looked up): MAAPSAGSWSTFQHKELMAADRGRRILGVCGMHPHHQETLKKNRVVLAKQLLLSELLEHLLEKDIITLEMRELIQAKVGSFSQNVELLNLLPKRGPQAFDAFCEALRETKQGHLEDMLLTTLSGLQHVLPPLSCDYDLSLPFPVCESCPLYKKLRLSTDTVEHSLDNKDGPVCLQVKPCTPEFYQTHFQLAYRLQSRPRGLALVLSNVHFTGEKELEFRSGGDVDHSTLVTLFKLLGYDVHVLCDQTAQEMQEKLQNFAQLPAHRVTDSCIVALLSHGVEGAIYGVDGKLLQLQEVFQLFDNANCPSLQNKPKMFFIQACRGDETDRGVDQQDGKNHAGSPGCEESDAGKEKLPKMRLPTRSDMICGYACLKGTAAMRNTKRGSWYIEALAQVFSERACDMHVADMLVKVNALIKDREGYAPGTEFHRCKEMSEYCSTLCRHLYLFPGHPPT
human Aurora Kinase A - serine/threonine-protein Kinase 6 (AurA), AURKA (gene 6790), sequence (O14965 whole entry, looked up): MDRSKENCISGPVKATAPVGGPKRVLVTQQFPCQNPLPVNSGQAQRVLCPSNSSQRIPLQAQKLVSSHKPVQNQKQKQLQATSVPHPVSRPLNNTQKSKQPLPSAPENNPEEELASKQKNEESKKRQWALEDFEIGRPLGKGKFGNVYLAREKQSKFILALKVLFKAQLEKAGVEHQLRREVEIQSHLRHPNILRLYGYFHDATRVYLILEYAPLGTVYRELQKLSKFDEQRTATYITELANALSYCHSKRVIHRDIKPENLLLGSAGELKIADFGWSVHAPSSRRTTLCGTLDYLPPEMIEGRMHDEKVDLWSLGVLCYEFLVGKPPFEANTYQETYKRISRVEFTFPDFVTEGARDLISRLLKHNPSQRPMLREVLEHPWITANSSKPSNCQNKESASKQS
human Epidermal Growth Factor Receptor (EGFR), EGFR (gene 1956), sequence (P00533 whole entry, looked up): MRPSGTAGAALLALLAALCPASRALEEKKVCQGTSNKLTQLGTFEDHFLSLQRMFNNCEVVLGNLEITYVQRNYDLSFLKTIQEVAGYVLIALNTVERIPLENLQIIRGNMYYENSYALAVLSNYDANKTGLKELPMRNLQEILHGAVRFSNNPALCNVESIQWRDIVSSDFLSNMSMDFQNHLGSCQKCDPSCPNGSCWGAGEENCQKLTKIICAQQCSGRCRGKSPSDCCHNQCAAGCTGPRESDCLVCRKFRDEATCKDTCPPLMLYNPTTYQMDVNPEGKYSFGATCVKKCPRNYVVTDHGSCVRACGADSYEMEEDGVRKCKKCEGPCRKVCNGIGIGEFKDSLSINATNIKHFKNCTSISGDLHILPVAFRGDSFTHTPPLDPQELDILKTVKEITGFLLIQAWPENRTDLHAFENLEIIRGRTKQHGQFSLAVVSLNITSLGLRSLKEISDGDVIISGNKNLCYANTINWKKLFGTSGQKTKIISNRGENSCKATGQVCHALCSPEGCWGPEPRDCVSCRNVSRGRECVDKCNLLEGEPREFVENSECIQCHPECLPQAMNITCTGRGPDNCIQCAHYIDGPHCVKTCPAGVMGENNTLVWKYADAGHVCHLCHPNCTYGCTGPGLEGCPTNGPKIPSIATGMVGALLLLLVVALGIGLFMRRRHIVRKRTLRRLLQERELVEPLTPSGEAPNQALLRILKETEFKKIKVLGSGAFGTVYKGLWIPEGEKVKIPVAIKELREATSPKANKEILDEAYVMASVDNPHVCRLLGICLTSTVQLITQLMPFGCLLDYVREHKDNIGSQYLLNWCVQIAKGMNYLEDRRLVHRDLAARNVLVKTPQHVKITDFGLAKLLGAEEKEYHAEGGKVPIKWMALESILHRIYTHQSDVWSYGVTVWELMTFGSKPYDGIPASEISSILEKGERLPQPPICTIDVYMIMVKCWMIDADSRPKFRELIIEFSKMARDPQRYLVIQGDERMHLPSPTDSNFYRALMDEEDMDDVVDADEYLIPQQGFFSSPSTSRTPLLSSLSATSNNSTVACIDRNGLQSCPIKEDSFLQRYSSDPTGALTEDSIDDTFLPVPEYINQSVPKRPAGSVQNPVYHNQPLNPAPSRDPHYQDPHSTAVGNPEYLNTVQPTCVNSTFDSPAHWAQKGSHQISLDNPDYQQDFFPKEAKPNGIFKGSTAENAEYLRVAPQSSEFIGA
human Matrix Metalloproteinase-1 (MMP1), MMP1 (gene 4312), sequence (P03956 whole entry, looked up): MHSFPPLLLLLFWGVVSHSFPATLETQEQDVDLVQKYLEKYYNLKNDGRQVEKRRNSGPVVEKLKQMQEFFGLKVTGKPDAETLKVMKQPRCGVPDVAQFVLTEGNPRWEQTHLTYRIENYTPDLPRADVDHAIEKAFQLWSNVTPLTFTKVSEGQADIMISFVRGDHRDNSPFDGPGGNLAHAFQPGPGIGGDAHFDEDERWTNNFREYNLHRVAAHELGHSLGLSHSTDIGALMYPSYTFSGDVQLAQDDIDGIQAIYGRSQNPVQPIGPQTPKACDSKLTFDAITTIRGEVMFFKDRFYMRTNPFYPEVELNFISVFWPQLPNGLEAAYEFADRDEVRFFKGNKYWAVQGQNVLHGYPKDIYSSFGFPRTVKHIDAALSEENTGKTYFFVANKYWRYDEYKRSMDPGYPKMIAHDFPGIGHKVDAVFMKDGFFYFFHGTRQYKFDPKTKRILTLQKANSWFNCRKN
rat Oxytocin Receptor (OXT), Oxtr (gene 25342), sequence (P70536 whole entry, looked up): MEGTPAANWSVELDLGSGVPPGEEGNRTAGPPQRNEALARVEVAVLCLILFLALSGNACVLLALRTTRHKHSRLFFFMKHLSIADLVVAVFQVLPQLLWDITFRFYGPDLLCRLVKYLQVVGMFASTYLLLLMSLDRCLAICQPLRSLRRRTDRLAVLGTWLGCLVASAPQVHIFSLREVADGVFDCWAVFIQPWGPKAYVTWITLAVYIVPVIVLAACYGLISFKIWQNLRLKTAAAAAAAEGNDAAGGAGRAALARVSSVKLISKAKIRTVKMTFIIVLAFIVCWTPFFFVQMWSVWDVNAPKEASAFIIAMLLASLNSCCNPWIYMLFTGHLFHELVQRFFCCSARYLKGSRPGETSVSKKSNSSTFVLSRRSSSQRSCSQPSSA
human Phosphatase and Tensin Homolog (PTEN), PTEN (gene 5728), sequence (P60484 whole entry, looked up): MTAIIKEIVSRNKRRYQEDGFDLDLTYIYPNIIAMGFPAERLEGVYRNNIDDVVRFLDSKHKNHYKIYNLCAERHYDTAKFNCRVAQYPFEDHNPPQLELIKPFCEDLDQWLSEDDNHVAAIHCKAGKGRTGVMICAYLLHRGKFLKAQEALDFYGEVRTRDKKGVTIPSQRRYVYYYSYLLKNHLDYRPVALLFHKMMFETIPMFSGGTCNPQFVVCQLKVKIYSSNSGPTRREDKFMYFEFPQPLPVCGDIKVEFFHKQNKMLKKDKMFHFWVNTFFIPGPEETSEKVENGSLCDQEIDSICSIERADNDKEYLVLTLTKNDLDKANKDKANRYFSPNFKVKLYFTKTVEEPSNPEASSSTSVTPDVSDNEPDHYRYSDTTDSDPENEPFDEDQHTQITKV
human p21 Activated Kinase 4 (PAK4), PAK4 (gene 10298), sequence (O96013 whole entry, looked up): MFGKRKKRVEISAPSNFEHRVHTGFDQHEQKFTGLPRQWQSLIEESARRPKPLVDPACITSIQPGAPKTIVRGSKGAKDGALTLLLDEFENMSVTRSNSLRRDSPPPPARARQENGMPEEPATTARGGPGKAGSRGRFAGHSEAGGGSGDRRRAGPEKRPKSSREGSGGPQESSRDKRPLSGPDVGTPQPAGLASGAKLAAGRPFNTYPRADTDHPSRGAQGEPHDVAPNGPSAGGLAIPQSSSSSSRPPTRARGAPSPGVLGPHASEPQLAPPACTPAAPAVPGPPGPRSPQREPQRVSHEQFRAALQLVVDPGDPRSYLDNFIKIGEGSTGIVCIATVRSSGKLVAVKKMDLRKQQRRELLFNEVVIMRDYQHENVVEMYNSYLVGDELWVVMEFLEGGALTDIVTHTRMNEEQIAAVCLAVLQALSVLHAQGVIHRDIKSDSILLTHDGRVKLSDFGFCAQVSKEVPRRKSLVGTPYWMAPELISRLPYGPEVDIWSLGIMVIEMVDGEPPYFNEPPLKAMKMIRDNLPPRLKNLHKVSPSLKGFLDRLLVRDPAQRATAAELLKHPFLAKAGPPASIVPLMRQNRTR
human Raf-1 Proto-Oncogene, serine/threonine Kinase (RAF1), RAF1 (gene 5894), sequence (P04049 whole entry, looked up): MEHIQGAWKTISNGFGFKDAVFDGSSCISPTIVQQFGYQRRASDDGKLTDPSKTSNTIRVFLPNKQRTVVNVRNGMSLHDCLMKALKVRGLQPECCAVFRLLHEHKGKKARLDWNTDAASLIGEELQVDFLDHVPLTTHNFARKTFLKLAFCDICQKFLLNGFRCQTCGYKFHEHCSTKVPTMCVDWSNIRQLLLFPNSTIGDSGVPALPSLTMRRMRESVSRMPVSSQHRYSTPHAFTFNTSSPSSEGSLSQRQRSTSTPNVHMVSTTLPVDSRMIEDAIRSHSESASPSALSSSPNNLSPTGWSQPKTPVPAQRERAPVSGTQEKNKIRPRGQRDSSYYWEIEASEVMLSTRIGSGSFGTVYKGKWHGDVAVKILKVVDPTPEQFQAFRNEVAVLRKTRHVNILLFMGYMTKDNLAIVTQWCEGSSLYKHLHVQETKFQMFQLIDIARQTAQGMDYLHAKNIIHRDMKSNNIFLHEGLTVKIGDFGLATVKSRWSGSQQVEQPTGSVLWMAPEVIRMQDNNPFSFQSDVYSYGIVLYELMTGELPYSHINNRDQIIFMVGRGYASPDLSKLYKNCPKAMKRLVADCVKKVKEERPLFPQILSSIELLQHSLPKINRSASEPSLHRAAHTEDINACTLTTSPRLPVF

Regarding `C[C@@H](Oc1ccc(CNC(=O)c2cccnc2Oc2ccc3c(c2)OCO3)c(F)c1)C(=O)O`, the compound was classed as inactive in [1] and in experiment [2].

For orientation: AC50 means the concentration giving half of the maximal activity seen. As to `CC(C)(C)c1csc(-c2cc3cc(OCc4ccccc4CC(=O)O)ccc3o2)n1`, the result in experiment [3], in [5] and in [2] was inactive. Besides, in [4], the half-maximal activity concentration (AC50) was 22.5 µM (active).

As for `OCCOCCOCCO`, the result in experiment [3], in experiment [6] and in experiment [7] was inactive.

`NCC1(Cc2noc(=O)[nH]2)CCCCC1`: the compound was called inactive in [1], in [8], in [2] and in experiment [7].

Turning to `NC=O`, the result in experiment [9] was inactive.

Consider `CC(=O)Oc1ccccc1C(=O)O`, for which the compound was called inactive in [9] and in experiment [4].

On to `CN(C)CCCN(C)CCCN(C)C`, for which the compound was classed as inactive in experiment [1] and in experiment [2].

Turning to `O=C(O)c1ccc2c(c1)nc(C(=O)NC1CCN(C3CC3)CC1)n2Cc1cc(-c2ccc(Cl)s2)on1`, the outcome in [3] was inactive.

Consider `O=C(Nc1ccc([N+](=O)[O-])cc1Cl)c1cc(Cl)ccc1O`, for which the result in [3] was inactive.

With `CCc1cccc(CC)c1N`, the call in experiment [1] and in experiment [10] was inactive.

Take `COc1c(Cl)ccc(Cl)c1C(=O)O`: the outcome in experiment [9] was inactive.

Regarding `c1ccc2ccccc2c1`, the compound was classed as inactive in [3], in experiment [11] and in experiment [6].

As to `CN(C)c1ccc(Cc2ccc(N(C)C)cc2)cc1`, the compound was called inactive in [3].

In the case of `FC(F)(F)C(F)(F)C(F)(F)C(F)(F)C(F)(F)C(F)(F)CCI`, the compound was classed as inactive in experiment [3], in experiment [9], in experiment [12], in experiment [11], in experiment [13] and in experiment [14].

`O=C(O)c1cc(N=Nc2ccc(S(=O)(=O)Nc3ccccn3)cc2)ccc1O`: the compound was called inactive in experiment [3], in [13], in experiment [14] and in experiment [15]. In addition, in [9], the half-maximal activity concentration (AC50) was 3.95 µM (active).

As for `O=S1(=O)CCCO1`, the outcome in [3] was inactive.

`CC=Cc1ccc(O)c(OC)c1`: the compound was called inactive in experiment [3] and in [16].

Consider `CC(=O)c1ccccc1`, for which the outcome in [1] and in experiment [10] was inactive.

On to `c1ccc(Nc2ccccc2)cc1`, for which the call in [1] and in experiment [13] was inactive.

The record behind these values is PubChem BioAssay (EPA / NIEHS).
